# Test results: PubChem BioAssay AID1159580 (chemical genetic matrix, 2015)
# Hit rate of the full screen: of about 5,500 compounds, about 2,000 (36%) were called active. Roughly 18% stayed inconclusive and do not appear here. This is one part of the list. Values without a mark were called inactive. Cut-off read from the data, not from the text of the source: active = normalized growth mostly below about 0.91 (no sharp cut-off); inconclusive = no clear call, values can overlap the other calls; inactive = mostly above about 0.92.
# Test: chemical genetic growth profiling, strain panel (AID 1159580);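 note: tested at 20 µM; growth read once vehicle control cultures reached saturation at 30 °C; 1 = growth at the plate median or of vehicle wells; lower values mean less growth of the strain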
# Settings: S. cerevisiae deletion strains, growth OD
# [1] = locus YHR030C, strain SLT2, stronger effect = lower value
# [2] = locus YHR079C, strain IRE1, stronger effect = lower value
# [3] = locus YJL095W, strain BCK1, stronger effect = lower value
# [4] = locus YJR066W, strain TOR1, stronger effect = lower value
# [5] = locus YLR113W, strain HOG1, stronger effect = lower value
# [6] = locus YNL183C, strain NPR1, stronger effect = lower value
# [7] = locus YOR231W, strain MKK1, stronger effect = lower value
# [8] = locus YPL256C, strain CLN2, stronger effect = lower value
compound,measurement,setting,value
O=C(Nc1ccc(F)cc1F)c1cc(Cl)c(-n2cccc2)c(Cl)c1,normalized growth,"locus YAR019C, strain CDC15, stronger effect = lower value",0.975
same,normalized growth,"locus YBL105C, strain PKC1, stronger effect = lower value",0.972
same,normalized growth,"locus YBR135W, strain CKS1, stronger effect = lower value",0.971
same,normalized growth,"locus YBR136W, strain MEC1, stronger effect = lower value",0.969
same,normalized growth,"locus YBR160W, strain CDC28, stronger effect = lower value",0.973
same,normalized growth,"locus YDL017W, strain CDC7, stronger effect = lower value",0.974
same,normalized growth,"locus YDL028C, strain MPS1, stronger effect = lower value",0.969
same,normalized growth,"locus YDL101C, strain DUN1, stronger effect = lower value",0.984
same,normalized growth,"locus YDL108W, strain KIN28, stronger effect = lower value",0.974
same,normalized growth,"locus YDL132W, strain cdc53, stronger effect = lower value",0.976
same,normalized growth,"locus YDL214C, strain PRR2, stronger effect = lower value",0.942
same,normalized growth,"locus YDR052C, strain DBF4, stronger effect = lower value",0.98
same,normalized growth,"locus YDR054C, strain cdc34, stronger effect = lower value",0.961
same,normalized growth,"locus YDR226W, strain ADK1, stronger effect = lower value",0.97
same,normalized growth,"locus YDR477W, strain SNF1, stronger effect = lower value",0.936
same,normalized growth,"locus YER123W, strain YCK3, stronger effect = lower value",0.905
same,normalized growth,"locus YER133W, strain GLC7, stronger effect = lower value",0.898
same,normalized growth,"locus YFL009W, strain cdc4, stronger effect = lower value",0.97
same,normalized growth,"locus YFL029C, strain CAK1, stronger effect = lower value",0.967
same,normalized growth,"locus YFR003C, strain YPI1, stronger effect = lower value",0.975
same,normalized growth,"locus YFR019W, strain FAB1, stronger effect = lower value",0.944
same,normalized growth,"locus YFR028C, strain CDC14, stronger effect = lower value",0.977
same,normalized growth,"locus YGR040W, strain KSS1, stronger effect = lower value",0.94
same,normalized growth,"locus YGR052W, strain FMP48, stronger effect = lower value",0.984
same,normalized growth,"locus YGR092W, strain DBF2, stronger effect = lower value",0.942
same,normalized growth,[1],0.784 (active)
same,normalized growth,[2],0.864
same,normalized growth,"locus YHR082C, strain KSP1, stronger effect = lower value",1.05
same,normalized growth,"locus YHR205W, strain SCH9, stronger effect = lower value",0.911
same,normalized growth,"locus YIL147C, strain SLN1, stronger effect = lower value",0.976
same,normalized growth,[3],0.866
same,normalized growth,"locus YJL128C, strain PBS2, stronger effect = lower value",0.953
same,normalized growth,"locus YJL157C, strain FAR1, stronger effect = lower value",0.934
same,normalized growth,"locus YJR016C, strain ILV3, stronger effect = lower value",0.985
same,normalized growth,"locus YJR066W, strain TOR1 (second series), stronger effect = lower value",0.869
same,normalized growth,[4],0.993
same,normalized growth,"locus YKL048C, strain ELM1, stronger effect = lower value",0.953
same,normalized growth,"locus YKL067W, strain YNK1, stronger effect = lower value",0.928
same,normalized growth,"locus YKL101W, strain HSL1, stronger effect = lower value",0.929
same,normalized growth,"locus YKL193C, strain SDS22, stronger effect = lower value",0.983
same,normalized growth,"locus YKL203C, strain TOR2, stronger effect = lower value",0.968
same,normalized growth,[5],0.788 (active)
same,normalized growth,"locus YLR133W, strain CKI1, stronger effect = lower value",0.942
same,normalized growth,"locus YLR403W, strain SFP1, stronger effect = lower value",0.902
same,normalized growth,"locus YML070W, strain DAK1, stronger effect = lower value",0.925
same,normalized growth,"locus YMR001C, strain CDC5, stronger effect = lower value",0.973
same,normalized growth,"locus YMR205C, strain PFK2 (second series), stronger effect = lower value",0.959
same,normalized growth,"locus YMR277W, strain FCP1, stronger effect = lower value",0.963
same,normalized growth,"locus YNL006W, strain LST8, stronger effect = lower value",0.977
same,normalized growth,"locus YNL020C, strain ARK1, stronger effect = lower value",0.911
same,normalized growth,"locus YNL161W, strain CBK1, stronger effect = lower value",0.967
same,normalized growth,[6],0.951
same,normalized growth,"locus YNL207W, strain RIO2, stronger effect = lower value",0.97
same,normalized growth,"locus YNL222W, strain SSU72, stronger effect = lower value",0.977
same,normalized growth,"locus YNL307C, strain MCK1 (second series), stronger effect = lower value",0.926
same,normalized growth,"locus YOL078W, strain AVO1, stronger effect = lower value",0.981
same,normalized growth,"locus YOL136C, strain PFK27, stronger effect = lower value",0.925
same,normalized growth,"locus YOR061W, strain CKA2, stronger effect = lower value",0.926
same,normalized growth,"locus YOR119C, strain RIO1, stronger effect = lower value",0.999
same,normalized growth,[7],0.88
same,normalized growth,"locus YOR329C, strain SCD5, stronger effect = lower value",0.968
same,normalized growth,"locus YPL031C, strain PHO85, stronger effect = lower value",0.922
same,normalized growth,"locus YPL153C, strain RAD53, stronger effect = lower value",0.928
same,normalized growth,"locus YPL204W, strain HRR25, stronger effect = lower value",0.908
same,normalized growth,"locus YPL209C, strain IPL1, stronger effect = lower value",0.975
same,normalized growth,[8],0.829 (active)
same,normalized growth,"locus YPR025C, strain CCL1, stronger effect = lower value",0.968
same,normalized growth,"locus YPR106W, strain ISR1, stronger effect = lower value",0.978
same,normalized growth,"locus YPR111W, strain DBF20, stronger effect = lower value",0.962
same,normalized growth,"strain NNK1, stronger effect = lower value",0.977
same,normalized growth,"strain TSCII, stronger effect = lower value",0.968
CN(C)[C@@H]1C(=O)C(C(=O)NCN2CCCC2)=C(O)[C@@]2(O)C(=O)C3=C(O)c4c(O)cccc4[C@@](C)(O)[C@H]3C[C@@H]12,normalized growth,"locus YAL021C, strain ccr4, stronger effect = lower value",0.935
same,normalized growth,"locus YAL026C, strain drs2, stronger effect = lower value",0.976
same,normalized growth,"locus YAL030W, strain snc1, stronger effect = lower value",0.994
same,normalized growth,"locus YBL061C, strain skt5, stronger effect = lower value",0.999
same,normalized growth,"locus YBR009C, strain hhf1, stronger effect = lower value",0.965
same,normalized growth,"locus YBR023C, strain chs3, stronger effect = lower value",0.992
same,normalized growth,"locus YBR171W, strain sec66, stronger effect = lower value",1.02
same,normalized growth,"locus YBR231C, strain swc5, stronger effect = lower value",0.974
same,normalized growth,"locus YBR279W, strain paf1, stronger effect = lower value",1
same,normalized growth,"locus YCL011C, strain gbp2, stronger effect = lower value",0.94
same,normalized growth,"locus YCL016C, strain dcc1, stronger effect = lower value",0.997
same,normalized growth,"locus YCL061C, strain MRC1, stronger effect = lower value",0.997
same,normalized growth,"locus YCL069W, strain vba3, stronger effect = lower value",1.02
same,normalized growth,"locus YCR088W, strain abp1, stronger effect = lower value",1.01
same,normalized growth,"locus YDL005C, strain med2, stronger effect = lower value",1.04
same,normalized growth,"locus YDL040C, strain nat1, stronger effect = lower value",1.02
same,normalized growth,"locus YDR001C, strain nth1, stronger effect = lower value",1.01
same,normalized growth,"locus YDR069C, strain doa4, stronger effect = lower value",0.942
same,normalized growth,"locus YDR137W, strain rgp1, stronger effect = lower value",0.922
same,normalized growth,"locus YDR159W, strain sac3, stronger effect = lower value",1.04
same,normalized growth,"locus YDR195W, strain ref2",1.11
same,normalized growth,"locus YDR297W, strain sur2, stronger effect = lower value",0.985
same,normalized growth,"locus YDR334W, strain swr1, stronger effect = lower value",0.994
same,normalized growth,"locus YDR335W, strain msn5, stronger effect = lower value",1
same,normalized growth,"locus YDR392W, strain spt3, stronger effect = lower value",0.908
same,normalized growth,"locus YEL003W, strain gim4, stronger effect = lower value",0.732 (active)
same,normalized growth,"locus YEL037C, strain rad23, stronger effect = lower value",1
same,normalized growth,"locus YEL061C, strain CIN8 (second series), stronger effect = lower value",1.01
same,normalized growth,"locus YER015W, strain faa2, stronger effect = lower value",0.99
same,normalized growth,"locus YER016W, strain bim1, stronger effect = lower value",1.02
same,normalized growth,"locus YER111C, strain swi4, stronger effect = lower value",1.01
same,normalized growth,"locus YER155C, strain BEM2 (second series), stronger effect = lower value",0.926
same,normalized growth,"locus YFR010W, strain ubp6, stronger effect = lower value",0.985
same,normalized growth,"locus YGL167C, strain pmr1, stronger effect = lower value",1
same,normalized growth,"locus YGL173C, strain kem1, stronger effect = lower value",1.01
same,normalized growth,"locus YGL227W, strain vid30, stronger effect = lower value",1.03
same,normalized growth,"locus YGL240W, strain doc1, stronger effect = lower value",0.987
same,normalized growth,"locus YGL253W, strain hxk2, stronger effect = lower value",1.01
same,normalized growth,"locus YHR013C, strain ard1, stronger effect = lower value",1
same,normalized growth,"locus YHR027C, strain rpn1, stronger effect = lower value",0.995
same,normalized growth,[1],1.03
same,normalized growth,[2],1.01
same,normalized growth,"locus YHR142W, strain chs7, stronger effect = lower value",1
same,normalized growth,"locus YJL092W, strain hpr5, stronger effect = lower value",1.01
same,normalized growth,"locus YJL095W, strain BCK1 (second series), stronger effect = lower value",0.994
same,normalized growth,[3],0.992
same,normalized growth,"locus YJL115W, strain asf1, stronger effect = lower value",1.01
same,normalized growth,"locus YJL129C, strain trk1, stronger effect = lower value",1.03
same,normalized growth,"locus YJL154C, strain vps35, stronger effect = lower value",1.02
same,normalized growth,"locus YJL164C, strain tpk1, stronger effect = lower value",0.937
same,normalized growth,"locus YJL166W, strain qcr8, stronger effect = lower value",0.944
same,normalized growth,"locus YJL187C, strain SWE1, stronger effect = lower value",0.994
same,normalized growth,[4],0.965
same,normalized growth,"locus YKL160W, strain elf1, stronger effect = lower value",1
same,normalized growth,"locus YKR026C, strain gcn3, stronger effect = lower value",1
same,normalized growth,"locus YKR091W, strain srl3, stronger effect = lower value",1.02
same,normalized growth,"locus YLL001W, strain dnm1, stronger effect = lower value",1.02
same,normalized growth,"locus YLL026W, stronger effect = lower value",1
same,normalized growth,"locus YLL041C, strain sdh2, stronger effect = lower value",1.01
same,normalized growth,"locus YLR027C, strain aat2, stronger effect = lower value",0.984
same,normalized growth,[5],0.959
same,normalized growth,"locus YLR221C, strain rsa3, stronger effect = lower value",0.907 (active)
same,normalized growth,"locus YLR258W, strain gsy2, stronger effect = lower value",0.967
same,normalized growth,"locus YLR262C, strain YPT6 (second series), stronger effect = lower value",0.945
same,normalized growth,"locus YLR320W, strain mms22, stronger effect = lower value",0.97
same,normalized growth,"locus YLR342W, strain FKS1, stronger effect = lower value",1
same,normalized growth,"locus YLR357W, strain rsc2, stronger effect = lower value",0.787 (active)
same,normalized growth,"locus YLR370C, strain arc18, stronger effect = lower value",1
same,normalized growth,"locus YLR384C, strain iki3, stronger effect = lower value",1.01
same,normalized growth,"locus YML120C, strain ndi1, stronger effect = lower value",0.936
same,normalized growth,"locus YMR058W, strain fet3, stronger effect = lower value",0.879 (active)
same,normalized growth,"locus YMR125W, strain sto1, stronger effect = lower value",1.03
same,normalized growth,"locus YMR129W, stronger effect = lower value",1.01
same,normalized growth,"locus YMR205C, strain PFK2, stronger effect = lower value",1.01
same,normalized growth,"locus YMR231W, strain pep5, stronger effect = lower value",1.01
same,normalized growth,"locus YNL071W, strain lat1, stronger effect = lower value",0.942
same,normalized growth,[6],0.946
same,normalized growth,"locus YNL209W, strain ssb2, stronger effect = lower value",0.993
same,normalized growth,"locus YNL248C, strain rpa49, stronger effect = lower value",0.796 (active)
same,normalized growth,"locus YNL322C, strain KRE1 (second series), stronger effect = lower value",1
same,normalized growth,"locus YNR049C, strain mso1, stronger effect = lower value",1.01
same,normalized growth,"locus YOR001W, strain rrp6, stronger effect = lower value",0.89 (active)
same,normalized growth,"locus YOR070C, strain gyp1, stronger effect = lower value",1
same,normalized growth,"locus YOR080W, strain dia2, stronger effect = lower value",1.01
same,normalized growth,"locus YOR083W, strain WHI5, stronger effect = lower value",0.978
same,normalized growth,"locus YOR106W, strain vam3, stronger effect = lower value",0.849 (active)
same,normalized growth,[7],1.03
same,normalized growth,"locus YOR265W, strain rbl2, stronger effect = lower value",1
same,normalized growth,"locus YOR270C, strain vph1, stronger effect = lower value",0.977
same,normalized growth,"locus YOR290C, strain snf2, stronger effect = lower value",0.991
same,normalized growth,"locus YPL051W, strain arl3, stronger effect = lower value",0.949
same,normalized growth,"locus YPL078C, strain atp4, stronger effect = lower value",1
same,normalized growth,"locus YPL106C, strain sse1, stronger effect = lower value",0.95
same,normalized growth,"locus YPL240C, strain hsp82, stronger effect = lower value",1.02
same,normalized growth,[8],1.01
